Screening results from PubChem.
Sampled rows, rich in hits. Any-hit rate of the full collection: about 1.1%.
GalR3 antagonist – GalR3 antagonists in HEK293 cells, primary screen, cell-based, fluorescence readout; Galanin receptor type 3 (Homo sapiens), O60755; HEK293 GalR3-CNG cAMP membrane potential fluorescence; galR3 body fused to GalR1 C-terminus; inhibition, % at 3 µM; 360,000 compounds, 0.44% hits; AID 651719, 2012;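 active = inhibition above the screen-wide average plus 3 SD, cut at about 13% in these data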;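 also: forskolin and galanin both at EC90 stimulate the cells; cAMP rise reported by CNG channel membrane potential dye signal; 0% = forskolin plus galanin with DMSO and 100% = forskolin alone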
NR2F2 inh – NR2F2 transcriptional activity inhibitors, primary screen, cell-based, luciferase reporter, HEK293T, luminescence; COUP transcription factor 2 (Homo sapiens), P24468; HEK293T NGFI-A luciferase reporter; inhibition, % at 8.6 µM; 370,000 compounds, 0.7% hits; AID 686940, 2013;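 active = inhibition above a per-plate cutoff, mean inhibition of test wells between control levels plus 3 SD, cut at about 38% in these data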;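 also: cells cotransfected with COUP-TFII expression vector driving the NGFI-A reporter; 0% = median of COUP-TF2 test wells and 100% = reporter-only cells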
NCOA1 inh – SRC1 coactivator transcriptional activity inhibitors, primary screen, cell-based, luminescence; HEK293 GAL4-SRC1 luciferase reporter; inhibition, % at 3.6 µM; 360,000 compounds, 0.12% hits;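 active = inhibition above the campaign mean plus 3 SD, with each screening campaign given its own cutoff, cut at about 60% in these data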;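 also: 0% = DMSO treated cells and 100% = gossypol at 36 µM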
NR5A2 inv ag – LRH-1 (NR5A2) inverse agonists, primary screen, cell-based, luminescence, HEK293T, StAR-luciferase reporter; 360,000 compounds, 0.13% hits; Nuclear receptor subfamily 5 group A member 2 (Homo sapiens), O00482; inhibition, % at 3.6 µM; LRH-1 transfected, 24 h; AID 602396, 2012;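 active = inhibition above the mean inhibition of all tested compounds plus 3 SD, cut at about 73% in these data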;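 also: 0% = DMSO wells and 100% = reporter-only cells lacking LRH-1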
Target sequence (O00482 whole entry, looked up): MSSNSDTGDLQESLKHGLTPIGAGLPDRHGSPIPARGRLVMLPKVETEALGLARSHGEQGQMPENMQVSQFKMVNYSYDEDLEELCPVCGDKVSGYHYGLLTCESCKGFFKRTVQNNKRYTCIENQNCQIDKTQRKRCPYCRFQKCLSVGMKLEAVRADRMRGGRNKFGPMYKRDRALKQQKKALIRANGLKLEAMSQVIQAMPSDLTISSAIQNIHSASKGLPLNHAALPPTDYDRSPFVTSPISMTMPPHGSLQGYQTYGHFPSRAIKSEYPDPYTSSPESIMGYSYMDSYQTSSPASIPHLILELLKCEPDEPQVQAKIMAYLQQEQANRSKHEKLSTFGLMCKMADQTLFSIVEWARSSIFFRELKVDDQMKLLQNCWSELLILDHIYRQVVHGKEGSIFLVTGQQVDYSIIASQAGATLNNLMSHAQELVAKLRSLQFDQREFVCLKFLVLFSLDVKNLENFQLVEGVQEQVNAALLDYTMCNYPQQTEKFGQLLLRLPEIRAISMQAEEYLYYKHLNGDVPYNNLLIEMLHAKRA
NCOA3 inh – SRC3 coactivator transcriptional activity inhibitors, primary screen, cell-based, luminescence; Nuclear receptor coactivator 3 (Homo sapiens), Q9Y6Q9; HEK293 GAL4-SRC3 luciferase reporter; inhibition, % at 3.6 µM; 360,000 compounds, 0.17% hits; AID 588352, 2011;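 active = inhibition above a per-campaign cutoff, the mean of all compounds plus 3 SD, cut at about 60% in these data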;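 also: 0% = DMSO-treated cells and 100% = gossypol-treated cells at 36 µM; higher means less SRC3-driven luciferase light from the GAL4 reporter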
SRC2 inh – inhibition of GAL4-SRC2 driven luciferase reporter, primary screen, SRC2 inhibitor project, cell-based, luminescence; 370,000 compounds, 0.17% hits; HEK293 GAL4-SRC2 luciferase reporter; Nuclear receptor coactivator 2 (Homo sapiens), Q15596; inhibition, % at 9 µM;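 active = inhibition above the mean inhibition of all tested compounds plus 3 SD, set per campaign, cut at about 52% in these data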;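 also: 0% = DMSO treated cells and 100% = cells given Gossypol at 36 µM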
GalR3 conf – GalR3 antagonist hit confirmation, cell-based, fluorescence, triplicate; shares compounds with GalR3 antagonist; 1,600 compounds, 59% hits; AID 652245, 2013; HEK293 GalR3 CNG cAMP biosensor, membrane potential fluorescence; galR3 fused to GalR1 carboxy tail; challenged with forskolin and galanin at EC90; inhibition, % at 3 µM;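 active = inhibition above the primary screen's cutoff, the mean inhibition of all screened compounds plus 3 SD, cut at about 13% in these data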;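 also: 0% = forskolin plus galanin and 100% = forskolin alone with DMSO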
CNG parental – nonspecific cAMP agonists in parental HEK-CNG cells, counter-screen for GalR3 antagonist project, cell-based, fluorescence, high throughput | shares compounds with GalR3 antagonist | HEK293-CNG parental cells, cAMP membrane potential fluorescence; normalised: DMSO wells 0%, forskolin wells 100% | activation, % at 3 µM | 1,600 compounds, 10% hits; in the data active = activation above about 1.3%
Active calls of the source: *; · = not tested or not shown.

SMILES	GalR3 antagonist	NR2F2 inh	NCOA1 inh	NR5A2 inv ag	NCOA3 inh	SRC2 inh	GalR3 conf	CNG parental
COCC(Cc1ccccc1)NC(=O)Cn1cc(C)c(=O)[nH]c1=O (stereo not drawn)	-2	-15	0	-14	-8	-3	·	·
Cc1ccc(S(=O)(=O)NN2C(=O)c3ccccc3NC2c2ccccn2)cc1 (stereo not drawn)	14*	13	5	1	8	17	-1	0
CCc1nc2sc(C#N)c(N)c2c2c1CCCC2	42*	-26	-24	3	-29	-3	57*	-1
O=C(CCl)N(Cc1ccccc1)c1ccccc1	-3	18	-2	26	17	37	·	·
CN(c1ncnc(N)c1[N+](=O)[O-])C1CCCCC1	1	27	71*	51	63*	57*	·	·
COc1cc(/C=N/NC(=O)CN(CCc2ccccc2)S(=O)(=O)c2ccc(NC(C)=O)cc2)cc(OC)c1OC	4	8	8	-11	14	-13	·	·
COc1ccc(-n2c(C)c(C(C)=O)c(C(C)=O)c2C)cc1	-4	6	7	6	22	7	·	·
CC1(C)CC(=O)c2c(Cc3ccccc3)noc2C1	20*	21	-36	-2	6	-26	4	1.3*
CC(O)CN(CC(C)O)c1ccc2c(c1)Cc1cc([N+](=O)[O-])ccc1-2 (stereo not drawn)	13*	-11	-11	15	-36	0	27*	1.4*
Clc1ccc(OCCOc2ccc(Br)nc2Br)c(Cl)c1	·	-21	·	·	·	·	·	·
CC(C)(C)CC(=O)Nc1nnc(C(F)(F)F)s1	-1	4	4	19	18	-12	·	·
Cc1nn(CCc2n[nH]c(=S)n2-c2cccc(Cl)c2)c(C)c1[N+](=O)[O-]	-5	-1	6	-22	0	13	·	·
O=[N+]([O-])c1ccc(-c2ccc(S(=O)(=O)NCCN3CCCC3)cc2)cc1	41*	18	13	4	-12	40	10	0
CN=C1S/C(=C/c2cc(C)n(-c3ccc(Cl)cc3F)c2C)C(=O)N1C	·	0	·	·	·	·	·	·
O=C(NCCCc1ccccc1)OC1CCC12CCC(c1ccccc1)CC2 (stereo not drawn)	·	2	·	·	·	-17	·	·
CCOC(=O)CNC(=O)CSc1nc2ccccc2c(=O)n1-c1ccc(Cl)cc1	·	0	·	·	·	-24	·	·
CCCCCCCCN1C(=O)[C@@H](CC(=O)NCCCCc2ccccc2)C[C@@]2(C(=O)OC)C1=C[C@H](C(C)(C)C)O[C@@H]2C	0	-3	·	·	·	-22	·	·
COCC(=O)Nc1ncc(S(=O)(=O)c2ccc([N+](=O)[O-])cc2)s1	4	0	-15	-2	-5	4	·	·
O=C(OCc1cc(=O)oc2cc(O)ccc12)c1cc(S(=O)(=O)N2CCOCC2)ccc1F	34*	-58	-20	-27	0	-12	55*	1
N=c1c2c(-c3ccccc3)c(-c3ccccc3)n(Cc3ccco3)c2ncn1CCCO	-7	-4	43	16	48	7	·	·
